What all share (assay): NCI-60 one-dose screen, 48 h (100 = growth as untreated, 0 = no growth, -100 = all killed)
In test [1] the test system is DU-145 prostate. To be noted: 10 µM unless noted.
The test system of test [2] is K-562 leukemia. To be noted: 10 µM unless noted.
The subject of test [3] is MALME-3M melanoma. The conditions noted are these: 10 µM unless noted.
Test [4] deals with MDA-MB-231 breast. The conditions noted are these: 10 µM unless noted.
Test [5] concerns RXF 393 renal. To be noted: 10 µM unless noted.
The test system of test [6] is SF-268 CNS. To be noted: 10 µM unless noted.
Test [7] deals with SF-295 CNS. The conditions noted are these: 10 µM unless noted.
The subject of test [8] is SF-539 CNS. The conditions noted are these: 10 µM unless noted.
The test system of test [9] is UACC-257 melanoma. To be noted: 10 µM unless noted.
Test [10] has as its system M14 melanoma. To be noted: 10 µM unless noted.
In test [11] the test system is HCT-15 colon. To be noted: 10 µM unless noted.
Test [12] concerns HT29 colon. The conditions noted are these: 10 µM unless noted.
For test [13], the system named is SNB-75 CNS. To be noted: 10 µM unless noted.
For test [14], the system named is SNB-19 CNS. The conditions noted are these: 10 µM unless noted.
Test [15] has as its system U251 CNS. The conditions noted are these: 10 µM unless noted.
The subject of test [16] is PC-3 prostate. To be noted: 10 µM unless noted.
Test [17] has as its system SK-MEL-5 melanoma. To be noted: 10 µM unless noted.
The subject of test [18] is UACC-62 melanoma. The conditions noted are these: 10 µM unless noted.
The subject of test [19] is LOX IMVI melanoma. The conditions noted are these: 10 µM.
The test system of test [20] is SK-MEL-28 melanoma. To be noted: 10 µM unless noted.

Molecules are shown by their SMILES. This is part of a sample that, as a whole, favours compounds with a hit. Of some 83,000 tested, about 20% had one in any assay.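 96-well plates, one dose, 48 hours. Percent growth reported; active if below 10.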 A number with no mark means an inactive call. Active and inactive are the calls of the source.

As to `Cc1ccc(-c2nc(C#N)c(S(=O)(=O)N3CCN(S(=O)(=O)c4ccc(Cl)cc4)CC3)o2)cc1`, the growth in [1] is 97.4%; in [2], 56.9%; in test [3], 79.1%; in test [4], 90.9%; in test [5], 56.6%; in test [6], 75.8%. Also, the growth in [7] was 110%; in test [8] it was 70.5%; in test [9], 89.5%; in [10], 91.5%; in [11], 103%; in test [12] it was 117%. The growth in [13] is 86.3%; in [14], 68.9%; in test [15] it was 62.1%; in [16], 101%; in test [17] it was 94.4%; in test [18], 83.5%. For the same compound, the figures for the growth in test [19] and in [20] were 0.237% (active) and 98.7%, respectively.

Consider `COc1cc2c3c(n(CCCN4CCC[C@@H]4CO)c(=O)c2cc1OC)-c1cc2c(cc1C3=O)OCO2`, for which the growth in test [1] is -100% (active); in [2] it was 2.24% (active); in [3], -85.6% (active); in test [4], -93.3% (active); in test [5], -66.5% (active); in test [6], -60.8% (active). In addition, the growth in [7] was -86% (active); in test [8], -98.2% (active); in [9], 71.2%; in [10], -85.9% (active); in [11], -90.9% (active); in test [12] it was -95.2% (active). Besides, the growth in test [13] was -83.4% (active); in test [14] it was -90.1% (active); in [15], -95.1% (active); in test [16], -17.8% (active); in [17], -90.8% (active); in test [18], 11.7%. Besides, the growth was -98.7% (active) in test [19] and -92.1% (active) in [20].

Consider `COc1cc2oc(-c3cccc(C(=O)Nc4ccc(Cl)cc4)c3)cc(=O)c2c(OCC(=O)N[C@@H](Cc2ccccc2)C(=O)O)c1OC`, for which the growth in test [1] is 111%; in test [2], 96.5%; in test [3], 107%; in test [4] it was 96.1%; in test [5], 111%; in test [6], 110%. For the same compound, the growth is 111% in test [7]; 99.3% in test [8]; 104% in test [9]; 109% in [10]; 112% in test [11]; 112% in test [12]. Besides, the growth in test [13] was 112%; in test [14] it was 98.2%; in test [15], 109%; in test [16] it was 97.5%; in test [17], 96.1%; in test [18] it was 97.8%. Besides, the growth is 83.4% in test [19] and 95.5% in test [20].

Take `O=C(c1ccccc1)c1ccc2nc(-c3cccc(Cl)c3)[nH]c2c1`: the growth in [1] is 115%; in test [2] it was 98.1%; in test [3] it was 111%; in test [4], 102%; in [5] it was 115%; in test [6], 106%. In addition, the growth in test [7] was 116%; in [8], 94.9%; in test [9], 100%; in test [10], 108%; in test [11] it was 108%; in test [12], 110%. For the same compound, the growth in [13] is 99.2%; in test [14], 103%; in [15], 96.5%; in test [16], 99.6%; in test [17], 99.5%; in [18] it was 98%. The growth was 95.4% in [19] and 104% in [20].

On to `COc1ccc(/C=N/NC(=O)Cn2nc(Cc3ccc(OC)cc3)c3onc(C)c3c2=O)cc1`, for which the growth in test [1] is 64%; in [2] it was 53.9%; in [3] it was 50.8%; in test [4], 57.8%; in test [5] it was 2.21% (active); in test [6], 65.4%. Moreover, the growth in [7] is 48.2%; in test [8], 47.6%; in test [9], 77%; in [10] it was 63.9%; in test [11] it was 70.2%; in test [12] it was 38.1%. The growth in [13] is 26.9%; in [14] it was 56.3%; in test [15] it was 54.6%; in test [16], 23.2%; in test [17], 91.6%; in test [18], 48.5%. Also, the growth in test [19] was 10.6%; in test [20], 29.8%.

For `COc1ccc(/C=C2\C(=N)N=C(SCc3nc4ccccc4[nH]3)NC2=O)cc1`, the growth was 115% in [1]; 112% in [2]; 102% in test [3]; 105% in [4]; 122% in [5]; 109% in [6]. The growth in test [7] was 103%; in test [8] it was 103%; in test [9], 108%; in [10] it was 112%; in test [11] it was 104%; in test [12], 116%. Moreover, the growth in test [13] is 103%; in [14], 104%; in test [15], 101%; in test [16] it was 122%; in [17], 101%; in test [18] it was 103%. Further, the growth in [19] was 98.3%; in test [20] it was 118%.

Consider `CC(=O)c1c(N)c(C#N)cn1-c1ccc(Cl)cc1Cl`, for which the growth in test [1] was 113%; in test [2], 95.1%; in test [3] it was 107%; in test [4], 99.7%; in test [5] it was 104%; in test [6] it was 107%. In addition, the growth in [7] is 116%; in test [8], 99.9%; in [9], 106%; in test [10], 98.9%; in test [11], 99.5%; in test [12] it was 106%. The growth in [13] is 90.5%; in test [14], 102%; in test [15], 98%; in [16], 90.8%; in test [17], 98.8%; in [18], 80.8%. In addition, the growth in [19] is 99.2%; in test [20] it was 106%.
